Data on 13 compounds can be found in ChEMBL document CHEMBL1961873, “Compounds: GSK PKIS; Assays: Nanosyn kinase panel” (2012).

The target in assay [1] is Platelet-derived growth factor receptor beta (Homo sapiens) (UniProt P09619). The following applies: at 1 µM.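 Also: each value is a mean percent inhibition.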
In assay [2] the target is Tyrosine-protein kinase FRK (Homo sapiens) (UniProt P42685). The following applies: at 0.1 µM.
Assay [3] shares this target. The following applies: at 1 µM.
In assay [4] the target is Protein-tyrosine kinase 2-beta (Homo sapiens) (UniProt Q14289). The following applies: at 0.1 µM.
The target is the same in assay [5]. The following applies: at 1 µM.
The target of assay [6] is Proto-oncogene tyrosine-protein kinase receptor Ret (Homo sapiens) (UniProt P07949). The following applies: at 0.1 µM.
Proto-oncogene tyrosine-protein kinase receptor Ret (Homo sapiens), sequence (P07949 whole entry): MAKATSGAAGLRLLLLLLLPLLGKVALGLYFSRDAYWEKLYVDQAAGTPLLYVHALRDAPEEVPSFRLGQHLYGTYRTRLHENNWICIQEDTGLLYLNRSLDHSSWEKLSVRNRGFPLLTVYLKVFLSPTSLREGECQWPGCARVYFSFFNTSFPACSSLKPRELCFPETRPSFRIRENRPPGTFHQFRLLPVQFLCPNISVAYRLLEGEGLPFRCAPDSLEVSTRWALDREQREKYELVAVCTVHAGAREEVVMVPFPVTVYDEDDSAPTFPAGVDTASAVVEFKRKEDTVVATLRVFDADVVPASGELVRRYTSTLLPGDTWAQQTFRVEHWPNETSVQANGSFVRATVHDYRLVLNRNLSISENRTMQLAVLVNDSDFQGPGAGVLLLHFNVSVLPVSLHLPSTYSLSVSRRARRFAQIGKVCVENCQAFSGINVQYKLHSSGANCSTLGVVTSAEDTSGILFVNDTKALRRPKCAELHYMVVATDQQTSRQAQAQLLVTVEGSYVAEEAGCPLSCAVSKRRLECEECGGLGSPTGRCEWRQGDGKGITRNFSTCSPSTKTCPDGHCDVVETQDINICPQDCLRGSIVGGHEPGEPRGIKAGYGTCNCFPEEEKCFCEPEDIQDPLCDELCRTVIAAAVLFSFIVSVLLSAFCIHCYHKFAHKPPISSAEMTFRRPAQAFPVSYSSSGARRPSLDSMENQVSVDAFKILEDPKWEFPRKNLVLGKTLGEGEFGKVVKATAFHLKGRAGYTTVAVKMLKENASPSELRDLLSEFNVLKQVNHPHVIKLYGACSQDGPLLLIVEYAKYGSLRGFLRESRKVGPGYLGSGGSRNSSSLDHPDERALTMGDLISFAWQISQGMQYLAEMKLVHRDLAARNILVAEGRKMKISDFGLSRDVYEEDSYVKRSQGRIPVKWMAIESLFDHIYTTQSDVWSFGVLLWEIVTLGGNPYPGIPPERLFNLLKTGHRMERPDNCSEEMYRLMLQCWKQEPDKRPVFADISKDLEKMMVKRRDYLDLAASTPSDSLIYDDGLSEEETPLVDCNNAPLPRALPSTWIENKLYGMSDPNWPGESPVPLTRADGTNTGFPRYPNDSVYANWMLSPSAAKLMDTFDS
Assay [7] has the same target. The following applies: at 1 µM.
Assay [8] has as its system Proto-oncogene tyrosine-protein kinase receptor Ret (Homo sapiens), P07949 [V804L]. The following applies: at 0.1 µM.
Assay [9] has the same test system. The following applies: at 1 µM.
The subject of assay [10] is Proto-oncogene tyrosine-protein kinase receptor Ret (Homo sapiens), P07949 [Y791F]. The following applies: at 0.1 µM.
For assay [11] the test system is unchanged. The following applies: at 1 µM.
The target in assay [12] is Macrophage-stimulating protein receptor (Homo sapiens) (UniProt Q04912). The following applies: at 0.1 µM.
Macrophage-stimulating protein receptor (Homo sapiens), sequence (Q04912 25-304 limits assumed): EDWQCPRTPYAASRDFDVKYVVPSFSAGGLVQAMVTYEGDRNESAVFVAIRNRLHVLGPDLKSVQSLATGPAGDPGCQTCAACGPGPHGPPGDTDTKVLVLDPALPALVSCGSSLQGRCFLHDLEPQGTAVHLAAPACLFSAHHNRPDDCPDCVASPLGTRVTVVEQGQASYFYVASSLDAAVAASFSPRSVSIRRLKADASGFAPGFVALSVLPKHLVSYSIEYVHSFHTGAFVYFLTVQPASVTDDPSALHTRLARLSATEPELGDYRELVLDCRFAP
Macrophage-stimulating protein receptor (Homo sapiens), sequence (Q04912 310-1400 limits assumed): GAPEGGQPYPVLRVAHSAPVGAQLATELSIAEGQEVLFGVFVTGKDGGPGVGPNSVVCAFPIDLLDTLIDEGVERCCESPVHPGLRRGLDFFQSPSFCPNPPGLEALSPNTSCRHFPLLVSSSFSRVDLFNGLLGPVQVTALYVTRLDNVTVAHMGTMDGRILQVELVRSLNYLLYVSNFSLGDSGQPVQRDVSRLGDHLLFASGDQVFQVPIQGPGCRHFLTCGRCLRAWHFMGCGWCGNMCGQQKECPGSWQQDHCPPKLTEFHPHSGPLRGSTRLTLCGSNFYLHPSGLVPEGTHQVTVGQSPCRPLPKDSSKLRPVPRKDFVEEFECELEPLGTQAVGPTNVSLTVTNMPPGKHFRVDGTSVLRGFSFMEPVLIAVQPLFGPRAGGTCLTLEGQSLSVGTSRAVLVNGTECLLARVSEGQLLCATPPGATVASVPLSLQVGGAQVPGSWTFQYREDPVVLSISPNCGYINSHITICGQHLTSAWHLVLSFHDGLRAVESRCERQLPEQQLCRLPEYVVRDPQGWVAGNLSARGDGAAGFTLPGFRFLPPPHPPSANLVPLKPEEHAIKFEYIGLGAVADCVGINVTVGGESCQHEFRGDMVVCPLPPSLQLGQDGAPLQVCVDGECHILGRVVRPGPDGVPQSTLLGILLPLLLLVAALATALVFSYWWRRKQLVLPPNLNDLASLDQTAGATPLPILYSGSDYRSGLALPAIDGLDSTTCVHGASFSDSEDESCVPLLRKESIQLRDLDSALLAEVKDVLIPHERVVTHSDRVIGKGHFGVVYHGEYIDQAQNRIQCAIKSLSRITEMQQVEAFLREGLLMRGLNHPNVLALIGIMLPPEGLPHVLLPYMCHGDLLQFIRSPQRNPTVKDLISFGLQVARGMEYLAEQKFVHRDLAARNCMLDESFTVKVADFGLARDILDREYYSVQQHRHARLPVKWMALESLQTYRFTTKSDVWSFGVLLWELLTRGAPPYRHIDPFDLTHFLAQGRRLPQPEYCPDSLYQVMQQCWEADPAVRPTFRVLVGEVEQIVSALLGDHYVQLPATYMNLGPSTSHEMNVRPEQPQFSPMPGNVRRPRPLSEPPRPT
Assay [13] shares this target. The following applies: at 1 µM.
The target in assay [14] is Proto-oncogene tyrosine-protein kinase ROS (Homo sapiens) (UniProt P08922). The following applies: at 0.1 µM.
Proto-oncogene tyrosine-protein kinase ROS (Homo sapiens), sequence (P08922 whole entry): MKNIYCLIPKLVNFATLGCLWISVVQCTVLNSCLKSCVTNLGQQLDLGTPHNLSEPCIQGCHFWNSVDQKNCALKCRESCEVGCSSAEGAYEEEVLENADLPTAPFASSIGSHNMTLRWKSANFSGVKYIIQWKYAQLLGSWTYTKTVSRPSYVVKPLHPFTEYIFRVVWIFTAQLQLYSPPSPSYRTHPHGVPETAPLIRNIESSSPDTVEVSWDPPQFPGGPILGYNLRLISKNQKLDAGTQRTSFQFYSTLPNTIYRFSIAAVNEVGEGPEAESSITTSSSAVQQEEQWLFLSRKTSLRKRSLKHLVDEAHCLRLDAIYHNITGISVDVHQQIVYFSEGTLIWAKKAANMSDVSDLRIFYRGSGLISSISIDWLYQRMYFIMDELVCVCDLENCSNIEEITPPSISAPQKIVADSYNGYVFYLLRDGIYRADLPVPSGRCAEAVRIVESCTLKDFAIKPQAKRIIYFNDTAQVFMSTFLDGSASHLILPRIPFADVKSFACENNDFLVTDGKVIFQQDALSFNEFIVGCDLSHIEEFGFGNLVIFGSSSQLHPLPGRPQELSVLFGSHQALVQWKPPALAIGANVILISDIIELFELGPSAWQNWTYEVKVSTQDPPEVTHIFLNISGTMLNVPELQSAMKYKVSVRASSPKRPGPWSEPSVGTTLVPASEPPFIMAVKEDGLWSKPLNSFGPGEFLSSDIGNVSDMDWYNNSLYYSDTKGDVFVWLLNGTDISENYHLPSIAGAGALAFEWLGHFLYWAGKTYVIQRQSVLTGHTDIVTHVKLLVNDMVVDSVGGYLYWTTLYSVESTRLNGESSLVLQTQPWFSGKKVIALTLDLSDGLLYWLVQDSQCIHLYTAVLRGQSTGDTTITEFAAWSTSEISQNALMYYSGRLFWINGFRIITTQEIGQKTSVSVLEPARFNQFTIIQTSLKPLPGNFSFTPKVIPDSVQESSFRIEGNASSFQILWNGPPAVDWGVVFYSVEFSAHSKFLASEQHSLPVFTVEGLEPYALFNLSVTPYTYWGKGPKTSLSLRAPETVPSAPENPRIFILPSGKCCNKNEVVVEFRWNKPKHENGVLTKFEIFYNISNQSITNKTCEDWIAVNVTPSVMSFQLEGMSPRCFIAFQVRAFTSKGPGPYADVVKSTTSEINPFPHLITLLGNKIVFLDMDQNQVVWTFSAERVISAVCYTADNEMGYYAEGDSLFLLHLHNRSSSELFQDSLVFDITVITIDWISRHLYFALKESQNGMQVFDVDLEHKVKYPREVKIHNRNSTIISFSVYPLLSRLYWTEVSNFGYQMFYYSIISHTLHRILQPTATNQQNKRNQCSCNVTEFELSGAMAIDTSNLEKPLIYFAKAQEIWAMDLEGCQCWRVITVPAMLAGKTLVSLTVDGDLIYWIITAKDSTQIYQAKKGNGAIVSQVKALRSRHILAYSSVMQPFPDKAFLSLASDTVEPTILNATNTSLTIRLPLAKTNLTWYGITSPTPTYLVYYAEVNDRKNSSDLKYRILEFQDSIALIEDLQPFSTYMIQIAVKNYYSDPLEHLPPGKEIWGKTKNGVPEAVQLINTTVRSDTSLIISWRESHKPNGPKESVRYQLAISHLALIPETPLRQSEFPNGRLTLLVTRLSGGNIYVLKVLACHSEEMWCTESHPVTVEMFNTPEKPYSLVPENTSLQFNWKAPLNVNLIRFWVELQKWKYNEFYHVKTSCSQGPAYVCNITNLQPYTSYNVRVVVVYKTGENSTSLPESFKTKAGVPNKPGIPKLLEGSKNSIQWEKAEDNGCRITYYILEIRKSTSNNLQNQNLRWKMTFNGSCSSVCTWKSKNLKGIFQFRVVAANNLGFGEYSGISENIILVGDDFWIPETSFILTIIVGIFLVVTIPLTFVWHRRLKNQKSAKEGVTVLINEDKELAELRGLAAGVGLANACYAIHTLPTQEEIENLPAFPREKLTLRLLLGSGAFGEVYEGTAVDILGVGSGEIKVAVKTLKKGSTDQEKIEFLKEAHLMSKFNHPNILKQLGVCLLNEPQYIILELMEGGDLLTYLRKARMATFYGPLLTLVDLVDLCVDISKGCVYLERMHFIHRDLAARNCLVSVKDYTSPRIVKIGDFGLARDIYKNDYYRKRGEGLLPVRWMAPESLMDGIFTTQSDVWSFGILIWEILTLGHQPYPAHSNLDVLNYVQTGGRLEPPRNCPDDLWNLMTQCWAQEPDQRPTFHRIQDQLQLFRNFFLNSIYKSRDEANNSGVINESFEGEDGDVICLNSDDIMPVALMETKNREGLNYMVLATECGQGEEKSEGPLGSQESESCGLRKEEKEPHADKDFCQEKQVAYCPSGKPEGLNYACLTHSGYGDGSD
Assay [15] has the same target. The following applies: at 1 µM.
The target of assay [16] is Proto-oncogene tyrosine-protein kinase Src (Homo sapiens) (UniProt P12931). The following applies: at 0.1 µM.
Assay [17] shares this target. The following applies: at 1 µM.
In assay [18] the target is Tyrosine-protein kinase Srms (Homo sapiens) (UniProt Q9H3Y6). The following applies: at 0.1 µM.
For assay [19] the target is unchanged. The following applies: at 1 µM.
Assay [20] has as its target Tyrosine-protein kinase SYK (Homo sapiens) (UniProt P43405). The following applies: at 0.1 µM.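 Also: reported percentages are mean inhibition values for SYK.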

Molecules are shown by their SMILES.

Proto-oncogene tyrosine-protein kinase receptor Ret (Homo sapiens), P07949 [Y791F], sequence (P07949 whole entry Y791F): as the sequence (P07949 whole entry) above, with Y791F counted along it
Proto-oncogene tyrosine-protein kinase receptor Ret (Homo sapiens), P07949 [V804L], sequence (P07949 whole entry V804L): as the sequence (P07949 whole entry) above, with V804L counted along it

For the compound `Cc1ccc(NC(=O)c2ccoc2)cc1-c1ccc(C(=O)NCC2CC2)cc1`, the inhibition – broadly, the relative decrease from the control value, in per cent – was -0.8% in assay [1]; 0.1% in assay [2]; 2.51% in [3]; 0.3% in assay [4]; -0.07% in [5]; 5.24% in [6]. The inhibition in assay [7] was 0.04%; in assay [8], 1.71%; in assay [9] it was 2.38%; in assay [10] it was 1.45%; in assay [11], 4.03%; in [12], -2.83%. The inhibition in assay [13] is -3.5%; in assay [14], 0.21%; in assay [15] it was -0.03%; in assay [16], 5.81%; in assay [17], 4.32%; in [18], -1.74%. The inhibition in assay [19] is -2.77%; in assay [20], -1.35%.
For the compound `Fc1ccc(-c2ncn(C3CCNCC3)c2-c2ccnc(Oc3ccc(F)c(F)c3)n2)cc1`, the inhibition in [1] is 10.6%; in [2], 2.06%; in [3], 2.77%; in [4], 4.15%; in assay [5], 11.9%; in assay [6], 3.19%. Besides, the inhibition is 7.38% in assay [7]; 4.74% in [8]; 11.2% in assay [9]; 7.7% in [10]; 9.54% in assay [11]; 4.15% in [12]. Also, the inhibition was 2.54% in assay [13]; 5.19% in assay [14]; 4.41% in [15]; 5.82% in [16]; 7.25% in assay [17]; -3.17% in assay [18]. Moreover, the inhibition in [19] was -3.06%; in [20], -1.2%.
Regarding `CN(C)CCCNc1nccc(-c2c(-c3ccc(F)cc3)nn3cc(C(F)(F)F)ccc23)n1`, the inhibition in assay [1] was 14.1%; in assay [2] it was -0.09%; in assay [3], 1.37%; in assay [4], -1.38%; in assay [5] it was 1.42%; in [6], 7.28%. Besides, the inhibition in assay [7] is 10.8%; in assay [8], 8.31%; in [9] it was 21.7%; in assay [10], 10.9%; in assay [11], 13.2%; in [12], 3.96%. The inhibition in [13] came to 5.64%; in [14], 3.75%; in assay [15] it was 7.77%; in [16] it was 16.6%; in assay [17] it was 9.03%; in assay [18], 0.42%. The inhibition in assay [19] is 0.14%; in assay [20], -3.32%.
`NCc1ccc(-n2c(-c3nonc3N)nc3cnccc32)cc1`: the inhibition in assay [1] amounted to 37.3%; in assay [2], 1.83%; in [3] it was 1.83%; in assay [4] it was 11.2%; in [5] it was 9.24%; in assay [6], 5.69%. For the same compound, the inhibition in assay [7] is 7.7%; in assay [8] it was 7.22%; in assay [9], 9.65%; in assay [10], 7.37%; in assay [11] it was 7.16%; in assay [12], 2.95%. Further, the inhibition in [13] is 2.64%; in assay [14], 15.3%; in assay [15], 33%; in assay [16] it was 9.83%; in assay [17] it was 9.77%; in [18], -2.58%. For the same compound, the figures for the inhibition in assay [19] and in [20] were -2.9% and -3.99%, respectively.
Consider `COc1ccc(-c2ccc3c(NC(=O)C4CC4)n[nH]c3n2)cc1`, for which the inhibition is 5.91% in assay [1]; 0.53% in assay [2]; -0.31% in [3]; 0.18% in assay [4]; 6.52% in assay [5]; 0.65% in [6]. The inhibition in [7] was determined as 1.93%; in assay [8], 6.95%; in assay [9] it was 9.13%; in assay [10], 0.39%; in [11], 9.16%; in assay [12], 6.88%. The inhibition in assay [13] was 2.2%; in assay [14] it was 2.06%; in assay [15], 3.33%; in [16] it was 7.63%; in [17] it was 4.36%; in assay [18], -2.79%. Also, the values for the inhibition in [19] and in assay [20] were 2.08% and 0.08%, respectively.
In the case of `O=C(Nc1n[nH]c2cc(-c3cc(F)ccc3F)ccc12)C1CC1`, the inhibition was 14.1% in [1]; 2.44% in assay [2]; 0.71% in [3]; 9.57% in [4]; 10.3% in assay [5]; 6.14% in [6]. In addition, the inhibition in assay [7] amounted to 10.3%; in assay [8], 3.33%; in assay [9] it was 2.9%; in assay [10] it was 7.68%; in assay [11], 11.5%; in [12], 4.71%. In addition, the inhibition is 1.65% in [13]; 5.51% in assay [14]; 5.37% in assay [15]; -1.08% in assay [16]; 8.62% in [17]; -0.64% in assay [18]. Moreover, the inhibition in assay [19] is -2.57%; in assay [20], -7.24%.
Consider `c1ccc(-c2n[nH]cc2-c2ccnc(-c3ccc(OCCN4CCOCC4)cc3)c2)nc1`, for which the inhibition is 52.2% in [1]; 2.08% in assay [2]; 0.63% in assay [3]; -9.86% in [4]; 0.28% in [5]; 8.77% in assay [6]. Moreover, the inhibition in assay [7] is 11.1%; in [8], 6.56%; in [9], 4.32%; in assay [10], 10%; in assay [11], 12.9%; in assay [12], -5.76%. The inhibition is 3.22% in [13]; 7.93% in [14]; 11.1% in [15]; 1.88% in assay [16]; 4.39% in [17]; 4.69% in assay [18]. For the same compound, the inhibition in assay [19] stood at 3.57%; in assay [20] it was 11.6%.
For the compound `NS(=O)(=O)c1ccc(N/N=C2\C(=O)Nc3ccc(C(=O)NCCCn4ccnc4)cc32)cc1`, the inhibition in assay [1] is 68.9%; in [2], 2.01%; in assay [3] it was 2.76%; in assay [4], 14.3%; in assay [5] it was 20.9%; in assay [6], 12.5%. In addition, the inhibition was 51.9% in assay [7]; 38.7% in [8]; 76.2% in assay [9]; 14.2% in assay [10]; 59.8% in assay [11]; -0.93% in [12]. For the same compound, the inhibition in [13] is 7.24%; in assay [14], 9.73%; in assay [15], 13.2%; in assay [16] it was 9.31%; in assay [17], 27.1%; in [18], -1.71%. Further, the inhibition in assay [19] was 1.02%; in [20] it was -1.95%.
For `Fc1ccc(-c2ncn(C3CCNCC3)c2-c2ccnc(Oc3ccc4c(c3)OCO4)n2)cc1`, the inhibition was 12.7% in assay [1]; 3.01% in assay [2]; 4.4% in assay [3]; 7% in assay [4]; 9.57% in [5]; 3.97% in assay [6]. The inhibition in [7] was 6.88%; in assay [8] it was 9.21%; in assay [9], 12.4%; in assay [10], 14.5%; in assay [11], 12.8%; in assay [12], 3.59%. Further, the inhibition in assay [13] is 4.19%; in assay [14], 4.93%; in assay [15], 8.59%; in assay [16], 7.77%; in assay [17], 8.43%; in assay [18], -2.94%. Moreover, the inhibition in [19] is -4.12%; in assay [20], -0.62%.
Turning to `O=C(Nc1n[nH]c2cc(-c3ccccc3)ccc12)C1CC1`, the inhibition in assay [1] amounted to 13.3%; in assay [2], 2.92%; in [3], 2.17%; in assay [4], 11.3%; in assay [5] it was 7.93%; in assay [6] it was 4.67%. Moreover, the inhibition in assay [7] came out at 5.93%; in assay [8], 1.54%; in [9] it was 0.17%; in assay [10], 4.42%; in assay [11], 10.6%; in [12], 3.18%. For the same compound, the inhibition in assay [13] was 5.31%; in assay [14], 6.26%; in assay [15] it was 7.64%; in assay [16] it was 0.33%; in assay [17], 10.7%; in assay [18], -0.84%. In addition, the inhibition is 3.11% in assay [19] and -3.33% in assay [20].
Regarding `C#Cc1cccc(Nc2ncnc3ccc(OCCCCNCCS(C)(=O)=O)cc23)c1`, the inhibition is 20.5% in assay [1]; 5.22% in assay [2]; 4.16% in assay [3]; 12.1% in assay [4]; 10.3% in assay [5]; 14.3% in assay [6]. Further, the inhibition in assay [7] stood at 18.9%; in assay [8], 4.06%; in assay [9] it was 11.9%; in [10], 17.9%; in assay [11] it was 31.3%; in assay [12], 1.53%. Further, the inhibition was 7.33% in [13]; 3.71% in [14]; 8.09% in assay [15]; 1.2% in assay [16]; 17.9% in assay [17]; 0.83% in assay [18]. The inhibition in assay [19] was 5.07%; in assay [20], -6.78%.
With `CN1CCN(CCCNc2nc3ccc(Oc4ccc(NC(=O)Nc5cc(C(F)(F)F)ccc5F)cc4)cc3[nH]2)CC1`, the inhibition is 25.8% in assay [1]; -0.13% in assay [2]; 5.78% in assay [3]; 6.22% in [4]; 7.87% in assay [5]; 76.2% in assay [6]. The inhibition in [7] is 86.2%; in assay [8] it was 38.8%; in [9] it was 74.9%; in assay [10], 65.8%; in [11], 83.9%; in assay [12], -2.7%. The inhibition turned out to be 5.53% in assay [13]; 5.6% in assay [14]; 9.76% in assay [15]; 4.89% in assay [16]; 3.58% in assay [17]; 2.32% in [18]. Besides, the values for the inhibition in [19] and in assay [20] were 0.43% and 0.25%, respectively.
Consider `COc1ccc(C2=C(N3CCc4ccccc43)C(=O)NC2=O)cc1`, for which the inhibition came out at 12.1% in assay [1]; 2.66% in [2]; 0.27% in assay [3]; 11.7% in assay [4]; 16% in [5]; 9.66% in assay [6]. For the same compound, the inhibition in assay [7] came to 6.15%; in assay [8], 5.21%; in assay [9], 7.12%; in assay [10], 6.21%; in assay [11], 9.39%; in assay [12] it was 9.63%. In addition, the inhibition in assay [13] was 6.83%; in assay [14], 6.01%; in assay [15], 9.68%; in assay [16], -1.55%; in [17], 10.8%; in assay [18] it was 7.78%. For the same compound, the inhibition was 14.7% in assay [19] and -4.17% in assay [20].
